Source: PubChem BioAssay (Tox21)
Inconclusive results are not listed. Active and inactive are the calls of the source. Unless noted, calls come from the whole dose curve; as a rule, active = well fitted curve in the direction sought with a large enough effect in the repeat runs; inconclusive = weak or mixed curves; inactive = no such curve, though single readings can be large; an effect the other way counts as inactive or inconclusive.

What was measured:
[1] = qHTS assay to identify small molecule antagonists of the glucocorticoid receptor (GR) signaling pathway - cell viability counter screen (AID 720693); note: nearly all actives have a fitted effect of over 55% in size
[2] = qHTS assay for identifying genotoxic compounds that show differential cytotoxicity against isogenic chicken DT40 cell lines with known DNA damage response pathways - wild type cell line (AID 743012); note: nearly all actives have a fitted effect of over 60% in size
Summary of the method: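 Endpoint: CellTiter-Glo luminescence, 30 min RT. Cells: wild type DT40, 300/well. Exposure: compounds in DMSO, 40 h, 37 C/5% CO2, after ~0.5 h pre-incubation.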

[3] = qHTS assay for identifying genotoxic compounds that show differential cytotoxicity against isogenic chicken DT40 cell lines with known DNA damage response pathways - Rev3 mutant cell line (AID 743014); note: nearly all actives have a fitted effect of over 55% in size
[4] = qHTS assay for identifying genotoxic compounds that show differential cytotoxicity against isogenic chicken DT40 cell lines with known DNA damage response pathways - Rad54/Ku70 mutant cell line (AID 743015); note: nearly all actives have a fitted effect of over 60% in size
[5] = qHTS assay to identify small molecule antagonists of the androgen receptor (AR) signaling pathway - cell viability counter screen (AID 743033; note: nearly all actives have a fitted effect of over 45% in size)
[6] = target: Androgen receptor (Homo sapiens) (UniProt P10275); test: qHTS assay to identify small molecule antagonists of the androgen receptor (AR) signaling pathway (AID 743035; active = well fitted inhibition curve with a large enough effect in the signal ratio in the repeat runs, not every such curve was filed as active; the % refers to the signal ratio)
Summary of the method: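 R1881 agonist challenge of a HEK293 UAS-beta-lactamase AR reporter line in the presence of compound (16 h, 37C); signal taken as FRET fluorescence after 2 h with LiveBLAzer B/G substrate at room temperature.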

[7] = target: Androgen receptor (Homo sapiens) (UniProt P10275); test: qHTS assay to identify small molecule agonists of the androgen receptor (AR) signaling pathway using the MDA cell line (AID 743040; note: nearly all actives have a fitted effect of over 20% in size)
Summary of the method: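 Cell-based luciferase reporter: MDA-kb2, MMTV promoter (AR + GR response elements). 16 h compound exposure at 37C; ONE-Glo, 30 min RT, luminescence.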

[8] = qHTS assay to identify small molecule antagonists of the androgen receptor (AR) signaling pathway using the MDA cell line - cell viability counter screen (AID 743041; note: nearly all actives have a fitted effect of over 45% in size)
Summary of the method: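 In this qHTS counter assay, fluorescence intensity after CellTiter-Fluor addition indicated viability of MDA-kb2 AR-luc cells given compounds and R1881 for 16 h at 37C.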

[9] = target: Androgen receptor (Homo sapiens) (UniProt P10275); test: qHTS assay to identify small molecule antagonists of the androgen receptor (AR) signaling pathway using the MDA cell line (AID 743042; note: nearly all actives have a fitted effect of over 55% in size)
Summary of the method: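 MDA-kb2 cells (human breast carcinoma, stably carrying an MMTV-luciferase reporter responsive to AR and GR) were plated at 3,000 cells/well and preincubated 5 hr at 37C, then given compound plus R1881 agonist for 16 h. ONE-Glo luminescence was read.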

[10] = qHTS assay to identify small molecule antagonists of the thyroid receptor (TR) signaling pathway - cell viability counter screen (AID 743064); note: nearly all actives have a fitted effect of over 50% in size
Summary of the method: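 Same-well viability check: GH3.TRE-Luc cells stimulated with 1 nM T3 alongside test compound for 23.5 h, followed by CellTiter-Fluor fluorescence.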

[11] = qHTS assay to identify small molecule antagonists of the thyroid receptor (TR) signaling pathway (AID 743065); note: series mostly up to about 70 µM; nearly all actives have a fitted effect of over 55% in size
Summary of the method: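 GH3.TRE-Luc rat pituitary cells carrying two TR response elements driving luciferase were plated for 4 h, given compound plus 1 nM T3 (final), and incubated 23.5 h at 37 C. ONE-Glo luminescence measured reporter inhibition; CellTiter-Fluor fluorescence tracked cytotoxicity.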

[12] = test system: thyroid hormone receptor (rat, GH3 cells); test: qHTS assay to identify small molecule agonists of the thyroid receptor (TR) signaling pathway (AID 743066; calls by dose curve)
[13] = target: Estrogen receptor (Homo sapiens) (UniProt P03372); test: qHTS assay to identify small molecule antagonists of the estrogen receptor alpha (ER-alpha) signaling pathway (AID 743069; active = well fitted curve in the direction sought with a large enough effect in the signal ratio in the repeat runs, not every such curve was filed as active; the % refers to the signal ratio)
Summary of the method: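 A 17beta-estradiol challenge was applied right after compound transfer to ER-alpha-UAS-bla HEK293 cells previously kept in charcoal-stripped serum. Plates stood 18 hr at 37C and 5% CO2; fluorescence was read following 2 hr FRET substrate loading at room temperature.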

[14] = qHTS assay to identify small molecule antagonists of the estrogen receptor alpha (ER-alpha) signaling pathway - cell viability counter screen (AID 743074; calls by dose curve;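 note: HEK293 cells carrying ER-alpha-UAS-bla reporter stimulated with 17beta-estradiol; nearly all actives have a fitted effect of over 45% in size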)
[15] = target: Estrogen receptor (Homo sapiens) (UniProt P03372); test: qHTS assay to identify small molecule agonists of the estrogen receptor alpha (ER-alpha) signaling pathway (AID 743075; calls by dose curve;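 note: HEK293 GripTite cells with ER-alpha and UAS-driven beta-lactamase reporter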)
[16] = target: Estrogen receptor (Homo sapiens) (UniProt P03372); test: qHTS assay to identify small molecule agonists of the estrogen receptor alpha (ER-alpha) signaling pathway using the BG1 cell line (AID 743079); note: nearly all actives have a fitted effect of over 20% in size; note: potency is the fitted concentration of half-maximal effect
[17] = qHTS assay to identify small molecule antagonists of the estrogen receptor alpha (ER-alpha) signaling pathway using the BG1 cell line (AID 743080; calls by dose curve;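 note: BG1 cells stimulated with 17beta-estradiol alongside compound; series mostly up to about 70 µM; nearly all actives have a fitted effect of over 25% in size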)
Summary of the method: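 BG1-Luc-4E2 cells (endogenous full-length ER-alpha, 4xERE luciferase) hormone-starved 5 days in charcoal-stripped FBS, plated 4,000/well for 24 h, then compound plus 17beta-estradiol for 21.5 h at 37 C; ONE-Glo luminescence read.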

[18] = qHTS assay to identify small molecule antagonists of the estrogen receptor alpha (ER-alpha) signaling pathway using the BG1 cell line - cell viability counter screen (AID 743081);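 note: compound given together with 17beta-estradiol as the ER stimulus; series mostly up to about 70 µM; nearly all actives have a fitted effect of over 45% in size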
[19] = target: Aromatase (Homo sapiens) (UniProt P11511); test: qHTS assay to identify aromatase inhibitors (AID 743083)
[20] = target: Androgen receptor (Homo sapiens) (UniProt P10275); test: qHTS assay to identify small molecule agonists of the androgen receptor (AR) signaling pathway (AID 743036; active = well fitted activation curve with a large enough effect in the signal ratio in the repeat runs, with a control signal flat, not every such curve was filed as active; the % refers to the signal ratio)
Summary of the method: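 Agonist activity was scored by beta-lactamase reporter fluorescence in stably transfected HEK293 cells exposed to compounds for 16 h at 37C and 5% CO2. Substrate loading took 2 h at room temperature.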

Measured: Potency

Chain of Androgen receptor (Homo sapiens) (P10275 whole entry, looked up): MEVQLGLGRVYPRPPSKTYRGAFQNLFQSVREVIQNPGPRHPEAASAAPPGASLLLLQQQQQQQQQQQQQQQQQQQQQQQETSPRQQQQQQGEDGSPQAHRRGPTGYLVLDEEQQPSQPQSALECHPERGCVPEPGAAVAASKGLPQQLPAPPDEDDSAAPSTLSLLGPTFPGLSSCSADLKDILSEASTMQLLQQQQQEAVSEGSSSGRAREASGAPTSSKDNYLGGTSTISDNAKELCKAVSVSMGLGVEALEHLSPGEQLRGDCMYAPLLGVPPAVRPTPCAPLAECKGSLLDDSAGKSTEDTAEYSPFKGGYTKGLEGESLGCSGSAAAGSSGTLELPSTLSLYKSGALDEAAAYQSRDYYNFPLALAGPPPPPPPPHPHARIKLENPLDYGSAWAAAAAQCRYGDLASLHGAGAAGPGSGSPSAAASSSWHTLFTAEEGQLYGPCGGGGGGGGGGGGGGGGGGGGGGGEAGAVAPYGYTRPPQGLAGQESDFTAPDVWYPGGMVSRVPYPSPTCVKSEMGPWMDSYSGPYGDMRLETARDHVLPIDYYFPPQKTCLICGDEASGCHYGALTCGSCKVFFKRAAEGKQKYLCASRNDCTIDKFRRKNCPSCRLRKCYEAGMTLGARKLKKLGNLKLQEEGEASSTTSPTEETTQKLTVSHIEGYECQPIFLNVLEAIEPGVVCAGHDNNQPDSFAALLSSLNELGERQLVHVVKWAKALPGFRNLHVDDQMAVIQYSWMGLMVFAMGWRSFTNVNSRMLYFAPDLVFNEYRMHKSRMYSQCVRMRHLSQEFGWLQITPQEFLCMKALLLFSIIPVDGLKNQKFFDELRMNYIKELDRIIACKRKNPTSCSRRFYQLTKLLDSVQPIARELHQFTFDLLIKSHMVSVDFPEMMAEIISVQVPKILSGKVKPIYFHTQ
Chain of Estrogen receptor (Homo sapiens) (P03372 whole entry, looked up): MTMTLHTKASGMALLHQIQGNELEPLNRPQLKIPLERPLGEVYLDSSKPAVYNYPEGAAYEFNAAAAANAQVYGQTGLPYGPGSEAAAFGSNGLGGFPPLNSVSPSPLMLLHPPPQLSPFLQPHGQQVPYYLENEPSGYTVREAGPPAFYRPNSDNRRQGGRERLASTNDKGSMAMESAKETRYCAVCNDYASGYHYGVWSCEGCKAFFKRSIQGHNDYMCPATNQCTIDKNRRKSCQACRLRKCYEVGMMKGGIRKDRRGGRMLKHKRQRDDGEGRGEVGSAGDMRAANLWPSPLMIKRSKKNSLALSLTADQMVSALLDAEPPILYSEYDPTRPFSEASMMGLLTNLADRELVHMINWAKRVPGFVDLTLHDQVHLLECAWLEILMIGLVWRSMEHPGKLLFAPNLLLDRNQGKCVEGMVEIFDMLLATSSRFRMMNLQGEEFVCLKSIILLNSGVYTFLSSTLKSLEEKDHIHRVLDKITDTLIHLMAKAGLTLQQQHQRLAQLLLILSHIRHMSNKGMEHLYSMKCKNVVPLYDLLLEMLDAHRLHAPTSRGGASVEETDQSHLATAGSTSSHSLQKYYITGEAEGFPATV
Chain of Aromatase (Homo sapiens) (P11511 whole entry, looked up): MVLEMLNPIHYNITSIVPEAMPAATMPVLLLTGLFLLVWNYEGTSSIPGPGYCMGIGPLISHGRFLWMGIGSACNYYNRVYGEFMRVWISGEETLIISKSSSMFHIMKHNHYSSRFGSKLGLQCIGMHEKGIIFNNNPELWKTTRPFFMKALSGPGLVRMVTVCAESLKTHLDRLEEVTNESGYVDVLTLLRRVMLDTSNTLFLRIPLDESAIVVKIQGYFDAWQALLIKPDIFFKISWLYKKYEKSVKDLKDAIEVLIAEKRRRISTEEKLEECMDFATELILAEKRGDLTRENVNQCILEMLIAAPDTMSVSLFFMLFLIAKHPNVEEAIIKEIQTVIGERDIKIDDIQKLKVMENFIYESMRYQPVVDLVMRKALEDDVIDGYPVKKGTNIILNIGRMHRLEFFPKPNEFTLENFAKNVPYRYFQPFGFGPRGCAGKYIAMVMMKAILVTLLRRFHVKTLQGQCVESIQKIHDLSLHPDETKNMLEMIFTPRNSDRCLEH

CC1(C)C(O)C(C)(C)C1O (stereo not drawn)
not listed: [20]
inactive: all other assays above

OCCOc1ccc(OCCO)cc1
not listed: [6] | [7] | [9] | [20]
inactive: all other assays above

CCN1CCC[C@H]1CNC(=O)c1cc(S(N)(=O)=O)ccc1OC
not listed: [11] | [13] | [15] | [16] | [17]
inactive: all other assays above

CCC(C)C1CCCCC1=O (stereo not drawn)
not listed: [6] | [7] | [9] | [20]
inactive: all other assays above

CC(C)(CC(=O)O)C(=O)O
not listed: [10]
inactive: all other assays above

CCCCCCCCCCCCCCCCC
active: [16] 61.1 µM
not listed: [6] | [7] | [9] | [20]
inactive: all other assays above

CC(=O)Nc1ccc(S(N)(=O)=O)cc1
inactive: all assays above

COc1ccc2c(c1)c(CC(=O)OCC(=O)O)c(C)n2C(=O)c1ccc(Cl)cc1
not listed: [13] | [15] | [16] | [17] | [18] | [20]
inactive: all other assays above

CC(C)OC(=O)c1ccccc1
not listed: [6] | [7] | [9] | [14] | [20]
inactive: all other assays above

CCCCNC(=O)NCCCC
not listed: [11] | [12] | [20]
inactive: all other assays above

CC(C(=O)O)c1ccc(CC2CCCC2=O)cc1 (stereo not drawn)
not listed: [6] | [7] | [9] | [20]
inactive: all other assays above

N=C(N)c1ccc2cc(OC(=O)c3ccc(N=C(N)N)cc3)ccc2c1
not listed: [6] | [11]
inactive: all other assays above

CC(C)(C)c1nnc(NS(=O)(=O)c2ccccc2)s1
not listed: [6] | [7] | [9] | [20]
inactive: all other assays above

CC(C)c1cc2c(cc1S(=O)(=O)O)[C@@]1(C)CCC[C@@](C)(C(=O)O)[C@@H]1CC2
not listed: [6] | [7] | [9] | [20]
inactive: all other assays above

O=C1OC(=O)C2CCCCC12 (stereo not drawn)
not listed: [6] | [7] | [9] | [20]
inactive: all other assays above

CC(=O)OCC(CCn1cnc2cnc(N)nc21)COC(C)=O
not listed: [17]
inactive: all other assays above
